# Laboratory results: PubChem BioAssay (Tox21)
# Values without a mark were called inactive. Records with an inconclusive call do not appear. Where a call stands in place of a potency, no number is given. Active and inactive are the calls of the source. Calls follow the shape of the full dose curve.
# Biological target: Muscarinic acetylcholine receptor M1 (Homo sapiens) (UniProt P11229)
# Experiment: Cholinergic receptor muscarinic 1 (CHRM1) small molecule antagonists, cell-based qHTS assay (AID 1963588); also: nearly all actives have a fitted effect of over 40% in size; also: potency is read from the fitted curve at half-maximal effect
# Settings: CHRM1-CHO antagonist mode, calcium flux fluorescence; series mostly up to 61.5 µM
# Summary of the method: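 CHRM1-CHO calcium-flux assay, antagonist mode. Cells were seeded 18 h, dye-loaded 1 h at 37 C and given compound for 5 min at RT, then acetylcholine was added at 50nM. FDSS fluorescence was read 3 min; 15 concentrations, three runs.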
# Sequence of Muscarinic acetylcholine receptor M1 (Homo sapiens) (P11229 whole entry, looked up): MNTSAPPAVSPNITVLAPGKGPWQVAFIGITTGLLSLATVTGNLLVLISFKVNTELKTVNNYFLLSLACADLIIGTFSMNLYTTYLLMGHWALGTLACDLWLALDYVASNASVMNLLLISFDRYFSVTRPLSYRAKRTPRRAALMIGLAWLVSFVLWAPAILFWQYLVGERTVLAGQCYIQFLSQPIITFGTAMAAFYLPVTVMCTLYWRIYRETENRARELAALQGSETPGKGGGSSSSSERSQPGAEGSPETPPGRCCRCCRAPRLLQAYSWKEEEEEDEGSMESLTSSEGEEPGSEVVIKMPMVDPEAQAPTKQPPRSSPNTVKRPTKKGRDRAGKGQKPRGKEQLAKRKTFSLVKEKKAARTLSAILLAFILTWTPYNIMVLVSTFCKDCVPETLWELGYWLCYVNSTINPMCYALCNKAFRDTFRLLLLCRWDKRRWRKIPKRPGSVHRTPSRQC
Compound,Potency,"activity, negative = inhibition"
Nc1cccc2c(N)cccc12,inactive,
COC(=O)CC(C)CCC=C(C)C (configuration not stated),inactive,
CC(C)n1nc(-c2cc3cc(O)ccc3[nH]2)c2c(N)ncnc21,inactive,
CCOC(=O)COc1ccc2c(C)c(CCN(CC)CC)c(=O)oc2c1Cl,2.59 µM (active),
Cc1cccc(C)c1NC(=O)CN1CCN(CCCC(c2ccc(F)cc2)c2ccc(F)cc2)CC1,inactive,
O=C(Nc1cccc([N+](=O)[O-])c1)c1cc2ccccc2cc1O,inactive,
COc1ccccc1N1CCN(CC(O)COc2cccc3ccccc23)CC1 (configuration not stated),inactive,
CC(CN)CC(C)(C)CCN (configuration not stated),10.8 µM (active),
Cc1cc(NC(=O)C(=O)O)cc(C)c1Oc1ccc(O)c2c1CCC2,inactive,
OCCCS,inactive,
Cc1cc(=O)oc2cc(N(C)C)ccc12,inactive,
CCCCCOc1ccccc1/C(=C\SC)n1ccnc1,inactive,
CC[C@H]1CC[C@H](NCc2cc3c(cc2OC)[C@H]2C[C@H]2C(=O)N3C)[C@H](c2ccccc2)N1,0.0472 µM (active),
C=CC(=O)OCC1CC2CC1C1CCC(COC(=O)C=C)C21 (configuration not stated),inactive,
C=CC(=O)OCCCCCCOC(=O)C=C,inactive,
CCCCNCCCC,inactive,
CCC(C)(C)c1ccc(CC(C)CN2C[C@@H](C)O[C@@H](C)C2)cc1 (some centres not stated),3.65 µM (active),
CCCCCCCCCCCCCCCCCCCl,,10% [at 5.58 µM]
Cc1cc(Nc2ccc(O)cc2)ccc1N,inactive,
c1cc(CN2CCCCC2)cc(OCCCNc2nc3ccccc3s2)c1,5.79 µM (active),
CCCCCCC(C)OC(=O)COc1nc(F)c(Cl)c(N)c1Cl (configuration not stated),inactive,
CC(O)C#CC(C)O (configuration not stated),inactive,
COC(=O)C1=C(C)NC(COC(N)=O)=C(C(=O)OC(C)C)C1c1cccc(Cl)c1Cl (configuration not stated),inactive,
c1ccc(Cc2ccccc2)cc1,inactive,
O=C(Nc1ccc(Cl)cc1)Nc1ccc(Cl)c(C(F)(F)F)c1,inactive,
Oc1c(I)cc(Cl)c2cccnc12,inactive,
CCOc1ccc(N=Nc2ccc(/C=C/c3ccc(N=Nc4ccc(OCC)cc4)cc3S(=O)(=O)O)c(S(=O)(=O)O)c2)cc1,inactive,
CCCCCC[C@@H](O)C/C=C\CCCCCCCC(=O)O,inactive,

# Biological target: Muscarinic acetylcholine receptor M1 (Homo sapiens) (UniProt P11229)
# Experiment: Cholinergic receptor muscarinic 1 (CHRM1) small molecule agonists, cell-based qHTS assay (AID 1963589); also: nearly all actives have a fitted effect of over 35% in size
# Settings: CHRM1-CHO cells, agonist mode, calcium flux fluorescence; series mostly up to 76.8 µM
# Summary of the method: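 CHO cells stably expressing human CHRM1, seeded 18 h at 37 C/5% CO2, dye-loaded 1 h at 37 C, then given compound in agonist mode; intracellular calcium fluorescence read kinetically at 1 s intervals. Fifteen concentrations, three independent runs.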
Compound,Potency,activation
Nc1cccc2c(N)cccc12,inactive,
CC(C)n1nc(-c2cc3cc(O)ccc3[nH]2)c2c(N)ncnc21,inactive,
CNCc1ccc(NC(=O)c2c[nH]c3c2C(=O)CCC3)cc1,inactive,
CCOC(=O)COc1ccc2c(C)c(CCN(CC)CC)c(=O)oc2c1Cl,inactive,
Cc1cccc(C)c1NC(=O)CN1CCN(CCCC(c2ccc(F)cc2)c2ccc(F)cc2)CC1,inactive,
COc1ccccc1N1CCN(CC(O)COc2cccc3ccccc23)CC1 (configuration not stated),inactive,
Cc1cc(NC(=O)C(=O)O)cc(C)c1Oc1ccc(O)c2c1CCC2,inactive,
OCCCS,inactive,
Cc1cc(=O)oc2cc(N(C)C)ccc12,inactive,
CCCCCOc1ccccc1/C(=C\SC)n1ccnc1,inactive,
CC[C@H]1CC[C@H](NCc2cc3c(cc2OC)[C@H]2C[C@H]2C(=O)N3C)[C@H](c2ccccc2)N1,inactive,
C=CC(=O)OCC1CC2CC1C1CCC(COC(=O)C=C)C21 (configuration not stated),inactive,
CCc1c(C(=O)NN2CCCCC2)nn(-c2ccc(Cl)cc2Cl)c1-c1ccc(Br)cc1,inactive,
COC(=O)c1nc(Cl)c(Cl)nc1N,inactive,
c1cc(OCC2CO2)cc(OCC2CO2)c1 (configuration not stated),inactive,
C=CC(=O)OCCCCCCOC(=O)C=C,inactive,
CCCCNCCCC,inactive,

Compound,Potency,activation
O=C(c1ccc(F)cc1)C1CCN(CCn2c(=S)[nH]c3ccccc3c2=O)CC1,inactive,
Clc1ccc(Cn2c(CN3CCCC3)nc3ccccc32)cc1,inactive,
CCC(C)(C)c1ccc(CC(C)CN2C[C@@H](C)O[C@@H](C)C2)cc1 (some centres not stated),inactive,
CCCCCCCCCCCCCCCCCCCl,,0.0826% [at 6.97 µM]
c1cc(CN2CCCCC2)cc(OCCCNc2nc3ccccc3s2)c1,inactive,
COC(=O)C1=C(C)NC(C)=C(C(=O)O[C@@H]2CCCN(Cc3ccccc3)C2)[C@@H]1c1cccc([N+](=O)[O-])c1,inactive,
O=[N+]([O-])c1ccc(O/N=C/c2cc(Br)c(O)c(Br)c2)c([N+](=O)[O-])c1,inactive,
CCCCCCC(C)OC(=O)COc1nc(F)c(Cl)c(N)c1Cl (configuration not stated),inactive,
CC(O)C#CC(C)O (configuration not stated),inactive,
COC(=O)C1=C(C)NC(COC(N)=O)=C(C(=O)OC(C)C)C1c1cccc(Cl)c1Cl (configuration not stated),inactive,
c1ccc(Cc2ccccc2)cc1,inactive,
O=C(Nc1ccc(Cl)cc1)Nc1ccc(Cl)c(C(F)(F)F)c1,inactive,
S=c1[nH]c2ccccc2s1,inactive,
Oc1c(I)cc(Cl)c2cccnc12,inactive,
CCOc1ccc(N=Nc2ccc(/C=C/c3ccc(N=Nc4ccc(OCC)cc4)cc3S(=O)(=O)O)c(S(=O)(=O)O)c2)cc1,inactive,
CN(C)CCCN1c2ccccc2Sc2ccc(C(F)(F)F)cc21,inactive,
CCCCCC[C@@H](O)C/C=C\CCCCCCCC(=O)O,inactive,
